{"source": "PubChem BioAssay (NCATS)"}
{"test": "High-throughput drug toxicity screening in the BPDCN cell line Gen2.2 (AID 1224824)", "conditions": "Gen2.2 BPDCN cells; at 45.8 µM (top of the series) unless noted", "source_text": "Blastic plasmacytoid dendritic cell neoplasm (BPDCN) is a rare, aggressive and largely incurable hematologic malignancy originating from plasmacytoid dendritic cells (pDCs). Although an initial response to chemotherapy is common, BPDCN prognosis is extremely poor and most patients relapse with drug-resistant disease leading to a median overall survival of ~1 year after diagnosis. To explore novel potential therapeutic strategies in BPDCN, we performed a high-throughput drug toxicity screening in BPDCN cell liens, using of a library of 1,912 small molecules, enriched for compounds that are either approved or in early stages of development for cancer therapy.\nA total of 500 exponentially growing Gen2.2 cells were seeded per well in 5 uL of media (RPMI + Glutamine, without phenol red plus10% FBS and 1X Pen/Strep) into 1536-well solid white high base tissue culture treated Greiner One Bio Plates (789173-F), using a multidrop combi dispenser and a small sterile cassette. Compounds and controls totaling 23nL per well (negative control DMSO and positive control 9.2 uM Bortezomib-final) were immediately added to the plates using a 1536 head pin tool from Kalypsys. The plates were then covered with stainless steel gasket lids from Kalypsys and incubated for 48 hours at 37C under 95% relative humidity with 5% CO2. After 48 hours, the plates were removed and allowed to reach room temperature before 3 uL of Cell Titer Glo reagent (Promega) were added using an Aurora Flying Reagent Dispenser Bioraptor. The plates were then spun at 1000 rpms to remove bubbles and incubated for 15 minutes at room temperature before reading on a ViewLux using a luminescent filter with a 10 second exposure. The relative luciferase units were used to calculated percent activity using DMSO as 100% and Bortezomib as 0%.", "units": {"cell viability, % of control (lower = more cytotoxic)": "%"}}
{"compound": "COCCOC(=O)C1=C(C)NC2=C(C(=O)CC(c3ccccc3OC)C2)C1c1cccc(O)c1", "note": "(stereo not given)", "cell viability, % of control (lower = more cytotoxic)": 4.78}
{"compound": "CC(=Cc1ccccc1)C=C1SC(=S)N(CC(=O)O)C1=O", "cell viability, % of control (lower = more cytotoxic)": 124}
{"compound": "O=C1c2c(O)cc(O)cc2O[C@H](c2cc(O)c(O)c(O)c2)[C@H]1O", "cell viability, % of control (lower = more cytotoxic)": 112}
{"compound": "NC(CO)(CO)CCc1ccc(Sc2cccc(OCc3ccccc3)c2)cc1Cl", "cell viability, % of control (lower = more cytotoxic)": 7.64}
{"compound": "CC1(C)CCC(CN2CCN(c3ccc(C(=O)NS(=O)(=O)c4ccc(NCC5CCOCC5)c([N+](=O)[O-])c4)c(Oc4cnc5[nH]ccc5c4)c3)CC2)=C(c2ccc(Cl)cc2)C1", "cell viability, % of control (lower = more cytotoxic)": 37.9}
{"compound": "CC1(C)Cc2c(sc(NC(=S)NC(=O)c3ccccc3)c2C(=O)O)CO1", "cell viability, % of control (lower = more cytotoxic)": 100}
{"compound": "O=C1NC(=O)C(=Cc2cccc(C(F)(F)F)c2)S1", "cell viability, % of control (lower = more cytotoxic)": 128}
{"compound": "CNC(=O)c1ccccc1Sc1ccc2c(C=Cc3ccccn3)n[nH]c2c1", "cell viability, % of control (lower = more cytotoxic)": 311}
{"compound": "Nc1ncnc2c1nc(Cl)n2[C@@H]1O[C@H](CO)[C@@H](O)[C@@H]1O", "cell viability, % of control (lower = more cytotoxic)": 6.19}
{"compound": "O=C(Nc1ccccc1Br)N[C@@H]1CCN(c2ccc(C(F)(F)F)cn2)C1", "cell viability, % of control (lower = more cytotoxic)": 266}
{"compound": "CC(C)(C)OC(=O)N[C@H]1CCCCCC=C[C@@H]2C[C@@]2(C(=O)NS(=O)(=O)C2CC2)NC(=O)[C@@H]2C[C@@H](OC(=O)N3Cc4cccc(F)c4C3)CN2C1=O", "cell viability, % of control (lower = more cytotoxic)": 46.5}
{"compound": "CC1(C)S[C@H]2[C@H](NC(=O)[C@@H](N)c3ccc(O)cc3)C(=O)N2[C@@H]1C(=O)O", "cell viability, % of control (lower = more cytotoxic)": 125}
{"compound": "O=C(Nc1ccccc1-c1cn2c(CN3CCNCC3)csc2n1)c1cnc2ccccc2n1", "cell viability, % of control (lower = more cytotoxic)": 2.56}
{"compound": "CCOC(CN1C(=O)[C@](CC(=O)Nc2ccc(C)cc2)(NC(=O)Nc2ccc(C)cc2)c2ccccc21)OCC", "cell viability, % of control (lower = more cytotoxic)": 45.2}
{"compound": "CN(C)Cc1cccc(N=C(c2ccccc2)c2c(O)[nH]c3cc(C(=O)N(C)C)ccc23)c1", "cell viability, % of control (lower = more cytotoxic)": 6.16}
{"compound": "COc1cc2c(cc1OC)CN(CCc1ccc(NC(=O)c3cc(OC)c(OC)cc3NC(=O)c3cnc4ccccc4c3)cc1)CC2", "cell viability, % of control (lower = more cytotoxic)": 115}
{"compound": "CC=C(C)C(=O)O[C@H]1C(C)=C[C@]23C(=O)[C@@H](C=C(CO)[C@@H](O)[C@]12O)[C@H]1[C@@H](C[C@H]3C)C1(C)C", "cell viability, % of control (lower = more cytotoxic)": 38.4}
{"compound": "CNC(=O)c1ccc2cc(C3(O)CCn4cncc43)ccc2c1", "note": "(stereo not given)", "cell viability, % of control (lower = more cytotoxic)": 82.2}
{"compound": "CC=CC[C@@H](C)C(=O)[C@H]1C(=O)N[C@@H](C(C)C)C(=O)N(C)CC(=O)N(C)[C@@H](CC(C)C)C(=O)N[C@@H](C(C)C)C(=O)N(C)[C@@H](CC(C)C)C(=O)N[C@@H](C)C(=O)N[C@H](C)C(=O)N(C)[C@@H](CC(C)C)C(=O)N(C)[C@@H](CC(C)C)C(=O)N(C)[C@@H](C(C)C)C(=O)N1C", "cell viability, % of control (lower = more cytotoxic)": 62.3}
{"compound": "CC1(C)CCC[C@@]2(C)[C@@H]1CC[C@@]1(C)OC(=O)C[C@H]21", "cell viability, % of control (lower = more cytotoxic)": 95}
{"compound": "Cc1ccn(-c2ccc(-c3ncco3)cc2)c(=O)c1-c1ccc2nc(N)ncc2c1", "cell viability, % of control (lower = more cytotoxic)": 316}
{"compound": "Nc1ncnc2c1ncn2[C@@H]1O[C@H](CO)C[C@@H]1O", "cell viability, % of control (lower = more cytotoxic)": 96.4}
{"compound": "CC(C)(C)C(=O)Oc1ccc2c(c1)nc(NC(=O)c1cccc([N+](=O)[O-])c1)n2CCCO", "cell viability, % of control (lower = more cytotoxic)": 190}
{"compound": "O=C(Nc1c(Cl)cncc1Cl)c1ccc(OC(F)F)c(OCC2CC2)c1", "cell viability, % of control (lower = more cytotoxic)": 134}
{"compound": "CCc1ccc(OCc2ccccc2C(=O)Nc2ccc3nc(C)cc(N)c3c2)cc1", "cell viability, % of control (lower = more cytotoxic)": 7.97}
{"compound": "Cc1c(O)cccc1C(=O)N[C@@H](CSc1ccccc1)[C@H](O)CN1C[C@H]2CCCC[C@@H]2C[C@@H]1C(=O)NC(C)(C)C", "cell viability, % of control (lower = more cytotoxic)": 66.8}
{"compound": "CON=C(C(=O)N[C@@H]1C(=O)N2C(C(=O)OCOC(=O)C(C)(C)C)=C(C=Cc3scnc3C)CS[C@H]12)c1csc(N)n1", "cell viability, % of control (lower = more cytotoxic)": 90.5}
{"compound": "CN(C)Cc1ccc(-c2nc3cccc4c3n2CCNC4=O)cc1", "cell viability, % of control (lower = more cytotoxic)": 15.8}
{"compound": "COc1cccc([C@@H](C)NCCCc2ccccc2Cl)c1", "cell viability, % of control (lower = more cytotoxic)": 172}
{"compound": "O=c1cc(CN2CCOCC2)occ1OCCCCCSc1ccnc2cc(C(F)(F)F)ccc12", "cell viability, % of control (lower = more cytotoxic)": 186}
{"compound": "NS(=O)(=O)c1ccc(NC2=CC(=O)c3ccccc3C2=O)cc1", "cell viability, % of control (lower = more cytotoxic)": 162}
{"compound": "CC(=NNC(=S)N1CCC1)c1ccccn1", "cell viability, % of control (lower = more cytotoxic)": 91.1}
{"compound": "Cc1ccccc1C(C(=O)NC1CCCCC1)N(C(=O)Cn1ccnc1C)c1cccc(F)c1", "note": "(stereo not given)", "cell viability, % of control (lower = more cytotoxic)": 125}
{"compound": "Cc1ccc(C(C)(O)c2nc3ccccc3s2)c(C)c1", "note": "(stereo not given)", "cell viability, % of control (lower = more cytotoxic)": 129}
{"compound": "CNC1CCC(N(Cc2cccc(-c3ccncc3)c2)C(=O)c2sc3c(F)ccc(F)c3c2Cl)CC1", "note": "(stereo not given)", "cell viability, % of control (lower = more cytotoxic)": 0.6}
{"compound": "O=C(O)c1c(Cl)c(Cl)c(Cl)c(Cl)c1-c1c2cc(I)c(=O)c(I)c-2oc2c(I)c(O)c(I)cc12", "cell viability, % of control (lower = more cytotoxic)": 96.1}
{"compound": "c1ccc2c(Cc3c[nH]c4ccccc34)c[nH]c2c1", "cell viability, % of control (lower = more cytotoxic)": 29.3}
{"compound": "C[C@]12CC[C@@H]3c4ccc(O)cc4CC[C@H]3[C@H]1C[C@@H](O)[C@H]2O", "cell viability, % of control (lower = more cytotoxic)": 77.1}
{"compound": "CC[C@]1(O)C[C@@H]2CN(CCc3c([nH]c4ccccc34)[C@@](C(=O)OC)(c3cc4c(cc3OC)N(C=O)[C@@H]3C45CCN4CC=C[C@](CC)([C@H]45)[C@@H](OC(C)=O)[C@]3(O)C(=O)OC)C2)C1", "note": "(stereo not given in full)", "cell viability, % of control (lower = more cytotoxic)": 15}
{"compound": "O=C(O)C(O)Cc1ccc(O)c(O)c1", "note": "(stereo not given)", "cell viability, % of control (lower = more cytotoxic)": 94.8}
